Compounds with a hit are over-represented: about 6.8% of the library has one in this group of screens.
DPM-DC inhibit: blocks S. pneumoniae diphosphomevalonate decarboxylase; calls only at 10 µM; purified DPM-DC, PK/LDH coupled NADH fluorescence; 65,000 tested, 0.49% active;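 active = the 320 compounds with the highest percent inhibition in the single-dose primary screen, excluding strongly autofluorescent ones, cut at about 32% in these data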;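 note: kinetic rate of NADH fluorescence loss reporting ADP formed by the decarboxylase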
Spn MK inh: blocks S. pneumoniae mevalonate kinase; purified MK, PK/LDH-coupled NADH absorbance 340 nm; inhibition, % at 10 µM; 65,000 tested, 0.48% active; AID 555;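 active = ranked among the strongest by inhibition in the single 10 µM screen, a fixed top-ranked set picked for dose follow-up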
NADH coupling: inhibition of NAD/NADH coupling enzymes, library profiling; coupled PK/LDH NADH assays, four targets; IC50, µM (top dose mostly 10 µM); 65,000 tested, 0.02% active;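 active = single-dose screening hits from any of four coupled enzyme assays that gave an IC50 when retested across doses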;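 note: the DPM-DC format reads NADH fluorescence rather than 340 nm absorbance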
A340 absorber: absorbance at 340 nm. compound absorbance at 340 nm, fold over control. fold change at 10 µM. 65,000 tested, under 10 active. AID 708;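 active = at 10 µM dose, initial 340 nm absorbance at least 2 fold that of control wells; inactive = change under 2 fold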;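 note: initial absorbance extrapolated from kinetic A340 decline of NADH oxidation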
Spn PMK inh: inhibitors of Streptococcus pneumoniae phosphomevalonate kinase. purified PMK, PK/LDH-coupled NADH absorbance 340 nm. inhibition, % at 10 µM. 65,000 tested, 0.49% active. AID 539;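 active = top-ranked compounds by inhibition in the single 10 µM screen, taking a fixed number of the strongest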
Fluor 339 460: intrinsic fluorescence of library compounds, ex339/em460 – biochemical, MLSMR library, data from DPM-DC assay, artefact control, profiling panel. fluorescence fold increase at 10 µM. compound autofluorescence, ex339/em460 nm, NADH buffer; hits give high values; 1 = no-compound wells, NADH background. 65,000 tested, 5.5% active;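 active = at 10 µM, mean starting fluorescence two-fold or more over control wells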;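 note: signal is the first read of a kinetic run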
Numbers stand for hits; – = inactive; · = not tested or not shown; + = active, no number; [ ] = another dose, or the depositor's remark.

SMILES | DPM-DC inhibit | Spn MK inh | NADH coupling | A340 absorber | Spn PMK inh | Fluor 339 460
O=C(c1cc2c(s1)-c1ccccc1OC2)N1CCC2(CC1)OCCO2 | · | – | – | – | – | 5.07
O=C(CN1CCOCC1)c1ccc2cc[nH]c2c1 | · | – | – | – | – | 2.1
CCOCC(=O)NC1CCSC1=O (centres undefined) | – | – | – | – | 25 | –
COc1cc(OC)c(OC)cc1CNC(C)C(O)c1ccccc1 (centres undefined) | – | – | – | – | – | –
Cc1cc(OCC(=O)NC2CCS(=O)(=O)C2)c2c3c(c(=O)oc2c1)CCC3 (centres undefined) | · | – | – | – | – | 2.25
Cc1nc2c(c(C)nn2-c2ccccc2)c(C)c1CCC(=O)N1CCC2(CC1)OCCO2 | – | – | – | – | – | 3.64
Cc1cccn2c(NCC3CCCO3)c(C(C)C)nc12 (centres undefined) | · | – | – | – | – | 3.6
O=C(C1CCN(S(=O)(=O)N2CCOCC2)CC1)N1CCC2(CC1)OCCO2 | – | – | – | – | – | –
CC(C)[C@H]1C(=O)N2CCC[C@H]2[C@]2(O)O[C@](NC(=O)[C@@H]3C=C4c5cccc6[nH]cc(c56)C[C@H]4N(C)C3)(C(C)C)C(=O)N12 | – | – | – | – | – | 2.35
C=CCn1c(O)c(C(=O)CCCCCC)c(=O)[nH]c1=O | – | – | – | – | – | –
O=c1[nH]c(=O)n(Cc2ccco2)c(O)c1C=NCCCn1ccnc1 | – | – | – | – | – | –
CC1(C)CC2(CCO1)NCCN1C(=O)CSC12 (centres undefined) | – | – | – | – | – | –
Cn1cc(C(=O)N2CCC3(CC2)OCCO3)c2c3ccccc3n(C)c2c1=O | – | – | – | – | – | 3.37
CCCCn1c(NC(=O)c2ccco2)c(C(=O)OCC)c2nc3ccccc3nc21 | · | – | – | – | – | 3.81
COCCOC(=O)C1=C(N)Oc2c(c(=O)oc3ccccc23)[C@@]12C(=O)Nc1ccccc12 | – | – | – | – | – | –
COc1ccc(C2=NCC(=O)N(CC(=O)NCc3ccco3)c3sc4c(c32)CCCC4)cc1OC | – | – | – | – | – | –
O=C1C2CCCN2C(c2cccc(Cl)c2)N1c1ccccn1 (centres undefined) | – | – | – | – | – | –
COCCOC(=O)c1c(N)n(Cc2ccc(OC)cc2)c2nc3ccccc3nc12 | · | – | – | – | – | 3.9
O=P(O)(O)C12CC3CC(CC(C3)C1)C2 | – | – | – | – | – | –
O=c1[nH]c(=O)n(-c2ccc(F)cc2)c(O)c1C=Nc1ccccc1N1CCCC1 | – | – | – | – | – | –
Nc1cccc(N=Cc2c(O)n(Cc3ccc(F)cc3)c(=O)[nH]c2=O)c1 | – | – | – | – | – | –
CC(=O)c1c(C)n(CC2CCCO2)c2ccc(O)cc12 (centres undefined) | – | – | – | – | – | –
CCOC(=O)c1c(-c2ccc(OC)cc2)oc2ccc(OC(=O)N(C)C)cc12 | · | – | – | – | – | 3.8
CC(C)CC1C(C#N)=C(N)Oc2c1c(=O)oc1ccccc21 (centres undefined) | – | – | – | – | – | –
Nc1c(C(=O)NCc2ccco2)c2nc3ccccc3nc2n1CCN1CCCCC1 | · | – | – | – | – | 2.3
SMILES | DPM-DC inhibit | Spn MK inh | NADH coupling | A340 absorber | Spn PMK inh | Fluor 339 460
CCOc1cc(-c2nc3c(C)cccn3c2NCC2CCCO2)ccc1O (centres undefined) | · | – | – | – | – | 3.9
Cn1c(O)c(C=NCCCNC2CCCCC2)c(=O)n(C)c1=O | – | – | – | – | – | –
CCOC(=O)c1c(N)n(Cc2ccco2)c2nc3ccccc3nc12 | · | – | – | – | – | 2.25
CCn1nc(-c2ccccc2)nc2c(=O)n(C)c(=O)nc1-2 | + | – | 33µM | – | – | –
OCC12COC3c4ccccc4C(OC1)N32 (centres undefined) | – | – | – | – | – | –
CC(C)Cn1cc(C(=O)N2CCC3(CC2)OCCO3)c2c3ccccc3n(C)c2c1=O | · | – | – | – | – | 4.29
CP(=O)(O)CCCN | – | – | – | – | – | –
Cc1nc2cc(-c3cccc(F)c3)nn2c(C)c1CCC(=O)N1CCC2(CC1)OCCO2 | – | – | – | – | – | 2.26
CC(C)OCCCNC(=O)c1c(N)n(Cc2cccs2)c2nc3ccccc3nc12 | · | – | – | – | – | 3
Nc1c(C(=O)NC2CCCC2)c2nc3ccccc3nc2n1CC1CCCO1 (centres undefined) | · | – | – | – | – | 3.7
CC(C)(C)OC(=O)c1c(N)n(Cc2ccco2)c2nc3ccccc3nc12 | · | – | – | – | – | 2.5
O=C(Cc1ccccc1)Oc1ccccc1N1C(=O)CCC1=O | – | – | – | – | – | –
CC1CC2(O)c3nonc3CCC2N1O (centres undefined) | – | – | – | – | – | –
CCOC(=O)C1SC2(C(F)F)CC1(O)c1c(c(OC)c3occc3c1OC)O2 (centres undefined) | – | – | – | – | – | –
COc1ccc(Cn2c(N)c(C(=O)NCc3ccco3)c3nc4ccccc4nc32)cc1OC | · | – | – | – | – | 3.7
CCOC(=O)c1c(C)n(Cc2ccco2)c2ccc(O)cc12 | – | – | – | – | – | –
